# In article PMC7862700, “An all-to-all approach to the identification of sequence-specific readers for epigenetic DNA modifications on cytosine”:
# What was measured:
# Test in all cases: DAPPL (digital affinity profiling via proximity ligation, sequencing); 10 mM Tris-HCl pH 7.5, 50 mM NaCl, 1 mM DTT, 4% glycerol, room temperature, 30 min; GST-TFs on glutathione beads, 16-mer random dsDNA library, 0.1% formaldehyde crosslink after washing; high values mean tight binding
# Details in all cases: protein: recombinant; tags: N-terminal GST; dsDNA, one strand shown
# ERF = target: T1, ERF (Homo sapiens, UniProt P50548 1-548)
# T1 sequence: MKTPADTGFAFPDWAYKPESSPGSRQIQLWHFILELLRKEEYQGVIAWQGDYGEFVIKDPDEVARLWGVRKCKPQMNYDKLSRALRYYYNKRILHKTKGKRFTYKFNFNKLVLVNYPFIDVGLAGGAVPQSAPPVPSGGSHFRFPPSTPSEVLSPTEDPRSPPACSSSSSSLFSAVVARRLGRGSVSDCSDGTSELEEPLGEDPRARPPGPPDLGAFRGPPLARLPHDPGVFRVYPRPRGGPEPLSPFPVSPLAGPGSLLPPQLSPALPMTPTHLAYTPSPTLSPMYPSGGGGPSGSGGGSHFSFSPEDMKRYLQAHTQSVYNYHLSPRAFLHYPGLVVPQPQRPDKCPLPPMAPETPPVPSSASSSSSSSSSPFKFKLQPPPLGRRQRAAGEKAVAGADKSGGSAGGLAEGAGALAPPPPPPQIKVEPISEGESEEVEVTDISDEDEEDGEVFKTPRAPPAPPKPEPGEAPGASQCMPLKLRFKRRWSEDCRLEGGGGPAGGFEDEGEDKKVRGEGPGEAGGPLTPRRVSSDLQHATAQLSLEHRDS
# Summary of the method: (§1)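 Sequencing on an Illumina NextSeq500 followed washing, crosslinking with 0.1% formaldehyde, proximity ligation (BsaI/T4 ligase, 1 h, 37 °C) and PCR amplification of pools that had been incubated for 30 min at room temperature with 200 nmole of a random double-stranded 16-mer DNA library in Tris/NaCl/DTT/glycerol buffer. Each pool held DNA-barcoded human transcription factors, expressed in yeast as GST fusions and captured on glutathione beads, plus a tag-only sample. Binding signal is a hexamer's read frequency for a factor divided by its frequency in the tag-only sample.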
# ETV3L = target: T2, ETV3L (Homo sapiens, UniProt Q6ZN32 1-361)
# T2 sequence: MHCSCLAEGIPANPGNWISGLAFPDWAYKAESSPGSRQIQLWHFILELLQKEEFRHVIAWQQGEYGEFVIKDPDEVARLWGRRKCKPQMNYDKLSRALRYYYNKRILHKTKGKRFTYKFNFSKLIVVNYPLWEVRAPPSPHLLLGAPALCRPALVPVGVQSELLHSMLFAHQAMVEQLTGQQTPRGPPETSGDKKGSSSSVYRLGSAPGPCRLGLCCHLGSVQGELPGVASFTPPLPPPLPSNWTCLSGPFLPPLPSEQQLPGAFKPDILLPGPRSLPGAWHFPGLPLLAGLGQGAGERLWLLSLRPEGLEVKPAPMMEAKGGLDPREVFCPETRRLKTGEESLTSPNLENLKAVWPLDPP
# Summary of the method: as §1
# ETS2 = target: T3, ETS2 (Homo sapiens, UniProt P15036 1-469)
# T3 sequence: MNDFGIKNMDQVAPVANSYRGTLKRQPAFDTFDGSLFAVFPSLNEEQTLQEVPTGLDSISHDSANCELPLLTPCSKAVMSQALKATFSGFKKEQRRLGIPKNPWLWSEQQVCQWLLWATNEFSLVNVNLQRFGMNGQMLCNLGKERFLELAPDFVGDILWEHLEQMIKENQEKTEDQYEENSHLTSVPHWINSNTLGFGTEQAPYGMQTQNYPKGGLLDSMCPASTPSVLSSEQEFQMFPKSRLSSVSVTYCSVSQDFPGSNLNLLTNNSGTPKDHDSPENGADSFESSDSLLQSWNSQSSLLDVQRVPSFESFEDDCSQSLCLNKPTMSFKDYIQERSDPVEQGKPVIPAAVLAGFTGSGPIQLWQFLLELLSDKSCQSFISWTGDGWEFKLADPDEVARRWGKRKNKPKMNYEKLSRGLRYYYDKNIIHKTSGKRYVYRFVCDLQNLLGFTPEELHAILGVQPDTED
# Summary of the method: as §1
# SPDEF = target: T4, SPDEF (Homo sapiens, UniProt O95238 1-335)
# T4 sequence: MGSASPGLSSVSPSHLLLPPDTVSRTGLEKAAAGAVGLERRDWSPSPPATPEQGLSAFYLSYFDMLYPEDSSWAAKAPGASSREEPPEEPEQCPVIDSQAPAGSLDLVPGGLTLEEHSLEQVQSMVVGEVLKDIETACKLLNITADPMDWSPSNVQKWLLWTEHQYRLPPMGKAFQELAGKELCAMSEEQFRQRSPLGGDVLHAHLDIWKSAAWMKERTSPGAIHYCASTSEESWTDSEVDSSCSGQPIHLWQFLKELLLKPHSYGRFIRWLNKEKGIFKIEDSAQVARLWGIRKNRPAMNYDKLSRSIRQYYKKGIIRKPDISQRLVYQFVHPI
# Summary of the method: as §1
# ETV7 = target: T5, ETV7 (Homo sapiens, UniProt Q9Y603 1-341)
# T5 sequence: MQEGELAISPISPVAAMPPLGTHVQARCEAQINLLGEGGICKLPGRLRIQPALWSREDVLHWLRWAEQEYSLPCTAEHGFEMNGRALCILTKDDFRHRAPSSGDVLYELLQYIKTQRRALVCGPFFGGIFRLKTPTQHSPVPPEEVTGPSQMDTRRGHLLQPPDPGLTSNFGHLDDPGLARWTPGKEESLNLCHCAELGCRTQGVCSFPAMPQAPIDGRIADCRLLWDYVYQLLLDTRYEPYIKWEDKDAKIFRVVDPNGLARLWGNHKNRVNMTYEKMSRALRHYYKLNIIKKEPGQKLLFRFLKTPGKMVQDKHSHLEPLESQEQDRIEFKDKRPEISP
# Summary of the method: as §1
# ELF5 = target: T6, ELF5 (Homo sapiens, UniProt Q9UKW6-2 1-255)
# T6 sequence: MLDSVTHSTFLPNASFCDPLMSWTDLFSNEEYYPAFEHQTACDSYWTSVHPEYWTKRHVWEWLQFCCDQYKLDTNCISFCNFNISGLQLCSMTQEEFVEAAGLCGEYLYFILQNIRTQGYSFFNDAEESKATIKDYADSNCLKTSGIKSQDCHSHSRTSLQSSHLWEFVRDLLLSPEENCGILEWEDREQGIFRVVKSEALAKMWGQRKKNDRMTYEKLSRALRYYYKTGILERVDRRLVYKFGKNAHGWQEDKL
# Summary of the method: as §1
# ETV3 = target: T7, ETV3 (Homo sapiens, UniProt P41162-2 1-143)
# T7 sequence: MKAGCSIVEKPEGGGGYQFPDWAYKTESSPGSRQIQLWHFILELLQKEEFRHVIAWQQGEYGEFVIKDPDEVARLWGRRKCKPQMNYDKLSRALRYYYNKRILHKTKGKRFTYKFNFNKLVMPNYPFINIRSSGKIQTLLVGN
# Summary of the method: as §1
# ETV6 = ETV6 (Homo sapiens, UniProt P41212 1-452)
# Summary of the method: as §1
# Chain of ETV6 (P41212 whole entry): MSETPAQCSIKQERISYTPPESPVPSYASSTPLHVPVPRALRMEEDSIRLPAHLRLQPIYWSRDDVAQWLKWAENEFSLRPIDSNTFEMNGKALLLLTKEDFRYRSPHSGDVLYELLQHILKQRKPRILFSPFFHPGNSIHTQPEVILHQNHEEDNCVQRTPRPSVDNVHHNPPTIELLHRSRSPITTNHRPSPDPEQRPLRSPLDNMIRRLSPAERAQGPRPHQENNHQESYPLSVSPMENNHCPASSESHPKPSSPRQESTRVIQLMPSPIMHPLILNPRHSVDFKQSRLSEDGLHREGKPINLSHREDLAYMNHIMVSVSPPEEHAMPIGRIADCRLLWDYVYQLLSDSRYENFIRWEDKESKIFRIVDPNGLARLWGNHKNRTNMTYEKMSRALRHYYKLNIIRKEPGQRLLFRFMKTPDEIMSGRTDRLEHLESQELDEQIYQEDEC
Sequence,binding signal (ERF),binding signal (ETV3L),binding signal (ETS2),binding signal (SPDEF),binding signal (ETV7),binding signal (ELF5),binding signal (ETV3),binding signal (ETV6)
GAACTC,"1.11 fold enrichment (6-mer frequency, TF over GST control)","1.3 fold enrichment (6-mer frequency, TF over GST control)","1.26 fold enrichment (6-mer frequency, TF over GST control)","1.33 fold enrichment (6-mer frequency, TF over GST control)","1.29 fold enrichment (6-mer frequency, TF over GST control)","1.32 fold enrichment (6-mer frequency, TF over GST control)","1.33 fold enrichment (6-mer frequency, TF over GST control)","1.28 fold enrichment (6-mer frequency, TF over GST control)"
AATCTA,"1.25 fold enrichment (6-mer frequency, TF over GST control)","1.08 fold enrichment (6-mer frequency, TF over GST control)","1.16 fold enrichment (6-mer frequency, TF over GST control)","1.02 fold enrichment (6-mer frequency, TF over GST control)","1.13 fold enrichment (6-mer frequency, TF over GST control)","1.1 fold enrichment (6-mer frequency, TF over GST control)","1.05 fold enrichment (6-mer frequency, TF over GST control)","1.09 fold enrichment (6-mer frequency, TF over GST control)"
CTACCG,"1.62 fold enrichment (6-mer frequency, TF over GST control)","1.69 fold enrichment (6-mer frequency, TF over GST control)","1.63 fold enrichment (6-mer frequency, TF over GST control)","1.63 fold enrichment (6-mer frequency, TF over GST control)","1.54 fold enrichment (6-mer frequency, TF over GST control)","1.64 fold enrichment (6-mer frequency, TF over GST control)","1.58 fold enrichment (6-mer frequency, TF over GST control)","1.53 fold enrichment (6-mer frequency, TF over GST control)"
AGCTCT,"1.16 fold enrichment (6-mer frequency, TF over GST control)","1.34 fold enrichment (6-mer frequency, TF over GST control)","1.16 fold enrichment (6-mer frequency, TF over GST control)","1.03 fold enrichment (6-mer frequency, TF over GST control)","1.17 fold enrichment (6-mer frequency, TF over GST control)","1.12 fold enrichment (6-mer frequency, TF over GST control)","1.21 fold enrichment (6-mer frequency, TF over GST control)","1.17 fold enrichment (6-mer frequency, TF over GST control)"
GCACTT,"1.61 fold enrichment (6-mer frequency, TF over GST control)","1.84 fold enrichment (6-mer frequency, TF over GST control)","1.76 fold enrichment (6-mer frequency, TF over GST control)","1.91 fold enrichment (6-mer frequency, TF over GST control)","1.92 fold enrichment (6-mer frequency, TF over GST control)","1.88 fold enrichment (6-mer frequency, TF over GST control)","1.94 fold enrichment (6-mer frequency, TF over GST control)","2 fold enrichment (6-mer frequency, TF over GST control)"
TGTTAA,"1.19 fold enrichment (6-mer frequency, TF over GST control)","1.14 fold enrichment (6-mer frequency, TF over GST control)","1.11 fold enrichment (6-mer frequency, TF over GST control)","1.09 fold enrichment (6-mer frequency, TF over GST control)","1.1 fold enrichment (6-mer frequency, TF over GST control)","1.13 fold enrichment (6-mer frequency, TF over GST control)","1.16 fold enrichment (6-mer frequency, TF over GST control)","1.16 fold enrichment (6-mer frequency, TF over GST control)"
